Assay results taken from the supplement of paper PMC3616981.

Compound: CC(C)c1cccc(C(C)C)c1N1C(=O)c2ccc(O)cc2C1=O
Assay: reporter fold induction vs vehicle; higher = higher reporter activity
Method: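 Attagene multiplexed transcription-factor reporter assay (48 cis response elements and 25 trans nuclear-receptor constructs) treated with 5HPP-33 at 8 concentrations (0.091–200 µM). The response is fold induction of reporter activity relative to vehicle control. Cell line and time not stated in the paper; tested in ToxCast Phase II for this study.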

Target | reporter fold induction (0.091 µM) | reporter fold induction (0.274 µM) | reporter fold induction (0.823 µM) | reporter fold induction (2.469 µM) | reporter fold induction (7.407 µM) | reporter fold induction (22.22 µM) | reporter fold induction (66.67 µM) | reporter fold induction (200 µM)
M_32_TRANS | 1.03 | 0.997 | 1.07 | 1.09 | 1.08 | 1.08 | 0.964 | 1
Sox_CIS | 0.965 | 1.03 | 1.03 | 1.04 | 0.984 | 1.19 | 1.19 | 2.17
TAL_CIS | 1.06 | 0.981 | 1.01 | 0.98 | 1.11 | 1.09 | 1 | 1.28
NRF1_CIS | 1.01 | 0.997 | 1.04 | 1.01 | 0.978 | 0.868 | 1.02 | 1.44
HSE_CIS | 0.991 | 0.939 | 1.05 | 1.05 | 0.985 | 0.942 | 1.81 | 3.95
